SMARCA2 activ: SMARCA2 (BRM) function activators, primary screen, cell-based, luminescence, high throughput; MG213 cells, MMTV-luciferase reporter, dexamethasone, overnight; activation, % at 9.1 µM; 370,000 tested, 1% active; in the data active = activation above about 7.8%;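 note: 0% = vehicle wells and 100% = reference activator wells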
ssDAF-12 act: S. stercoralis DAF-12 nuclear receptor activators, primary screen, cell-based, luminescence, HEK293, GRIP1 co-expression, lit1-tk-luc; Nuclear hormone receptor DAF-12 (Strongyloides stercoralis); HEK293 ssDAF-12/GRIP1 lit1-tk-luc reporter; % of 3 µM dafachronic acid response; activation, % at 6.8 µM; 370,000 tested, 1% active;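 active = activation above the mean over all tested compounds plus 3 SD, cut at about 0.9% in these data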;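 note: 0% = DMSO-only wells and 100% = 3 µM delta7-dafachronic acid wells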
DAX1 inh-1: DAX1 (NR0B1) inhibitors, primary screen, cell-based, HEK293, Gal4-DAX1, luciferase luminescence; Nuclear receptor subfamily 0 group B member 1 (Homo sapiens), P51843; HEK293 Gal4-DAX1 luciferase reporter; inhibition, % at 6.75 µM; 340,000 tested, 0.99% active; AID 504766, 2011;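 active = inhibition above the mean over all tested compounds plus 3 SD, cut at about 4.2% in these data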;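 note: 0% = DAX1-transfected cells with DMSO and 100% = empty-vector control cells with DMSO; inhibition shows as a rise in luminescence from relieved DAX1 repression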
hgDAF12 agonist: H. glycines DAF-12 receptor agonists, primary screen, cell-based, luminescence, HEK293, GAL4 fusion, UAS-luciferase. Nuclear hormone receptor DAF-12 (Heterodera glycines), GAL4 fusion. HEK293 GAL4-hgDAF12 UAS-luciferase reporter, agonist luminescence; normalized to butyrate control. activation, % at 6.8 µM. 370,000 tested, 1.8% active. AID 687014, 2013;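 active = activation above a cutoff set at the mean of all screened compounds plus 3 SD, cut at about 10% in these data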;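 note: 0% = DMSO wells and 100% = sodium butyrate wells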
DAX1 inh-2: DAX1 (NR0B1) inhibitors on StAR promoter, primary screen, cell-based, luminescence, SF-1 (NR5A1), full-length DAX-1; 370,000 tested, 1.1% active; inhibition, % at 6.8 µM; AID 652010, 2013; HEK293T StAR-luciferase reporter, SF-1/DAX-1 repression relief;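 active = inhibition above the mean over all tested compounds plus 3 SD, cut at about 3.6% in these data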;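 note: 0% = DAX-1 cells with DMSO and 100% = cells lacking DAX-1 with DMSO; higher inhibition means more luminescence from relief of DAX-1 repression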
hcDAF-12 act: H. contortus DAF-12 nuclear receptor activators, primary screen, cell-based, luminescence, HEK293, lit1-tk-luc reporter; HEK293 hcDAF-12 lit1-tk-luc reporter; 0% DMSO, 100% Δ7-dafachronic acid; 370,000 tested, 1.4% active; activation, % at 6.8 µM; AID 652067, 2013;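 active = activation above the mean of all tested compounds plus 3 SD, cut at about 5.5% in these data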;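 note: 100% = response to 3 µM Δ7-dafachronic acid high control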
LXRb hcDAF ctr: LXR agonists, Gal4 luciferase reporter, confirmation, counter-screen for hcDAF-12 agonist project, cell-based, luminescence, HEK293, H. contortus campaign; shares compounds with hcDAF-12 act; AID 743027, 2013; activation, % at 6.8 µM; HEK293 Gal4-LXR tk-luc reporter, 24 h; normalized: DMSO 0%, positive control 100%; 3,400 tested, under 10 active;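 active = mean percent activation of the reporter above a cutoff set as the average over tested compounds plus their standard deviation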
Target sequence (P55055 whole entry, looked up, the tested form may be a part): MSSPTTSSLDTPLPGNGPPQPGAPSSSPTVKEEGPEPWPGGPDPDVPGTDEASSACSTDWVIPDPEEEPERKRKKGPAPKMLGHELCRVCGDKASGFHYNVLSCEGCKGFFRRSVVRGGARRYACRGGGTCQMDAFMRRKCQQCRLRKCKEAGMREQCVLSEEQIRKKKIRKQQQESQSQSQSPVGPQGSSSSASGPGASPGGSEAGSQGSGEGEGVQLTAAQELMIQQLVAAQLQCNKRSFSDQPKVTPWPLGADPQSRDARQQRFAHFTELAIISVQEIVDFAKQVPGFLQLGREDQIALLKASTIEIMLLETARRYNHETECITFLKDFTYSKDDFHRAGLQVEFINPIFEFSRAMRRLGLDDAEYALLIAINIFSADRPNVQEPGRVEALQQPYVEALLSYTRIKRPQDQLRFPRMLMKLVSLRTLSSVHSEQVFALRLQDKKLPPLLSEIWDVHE
hcDAF12 ag: H. contortus DAF-12 receptor agonists, confirmation, cell-based, luminescence, HEK293, lit1-tk-luc, triplicate; activation, % at 6.8 µM; shares compounds with hcDAF-12 act; HEK293 hcDAF-12 lit1-tk-luc reporter; % of Δ7-dafachronic acid response; 3,400 tested, 61% active; AID 743032, 2013;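 active = mean activation across triplicate tests above the threshold derived from the earlier primary screen, cut at about 5.5% in these data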;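 note: 0% = DMSO only wells and 100% = 3 µM Δ7-dafachronic acid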
Active calls of the source: *; / = not tested or not shown. Most compounds without a hit are left out; they make up all but 4.8% or so of the library.

SMILES | SMARCA2 activ | ssDAF-12 act | DAX1 inh-1 | hgDAF12 agonist | DAX1 inh-2 | hcDAF-12 act | LXRb hcDAF ctr | hcDAF12 ag
COc1ccc(/C=C/C(=O)Nc2cc(=O)n(C)c(=O)n2C)cc1 | 1 | -1 | 2 | 6 | 1 | 3 | / | /
COCCN1CC(=O)N2C(c3cccc(C)c3)c3[nH]c4ccccc4c3C[C@H]2C1=O (stereo not given in full) | -1 | 1 | 0 | -1 | 0 | 9.6* | 0 | 3
CSc1ccc(Cl)c(C(=O)OCC(=O)NCC(C)C)c1 | 0 | -2 | 0 | 3 | 0 | -2 | / | /
COc1cccc(C(=O)/C=C/Nc2cccc(O)c2)c1 | / | / | -3 | / | / | / | / | /
Cc1cc(C)n(CCC(=O)N2CCc3ccccc32)n1 | -1 | 0 | 1 | -1 | 0 | 6.9* | 0 | 4
CCOC(=O)CSc1nc(N)c(C#N)cc1C#N | 3 | -1 | 1 | 5 | 1 | 1 | / | /
C/C(=N\Nc1ccccc1)c1c(O)cc(C)oc1=O | 3 | -1 | 3 | 1 | 0 | -2 | / | /
Cn1cccc1C(=O)C(=O)Nc1cc(Cl)cc(Cl)c1 | 3 | 0 | 0 | 4 | 1 | -1 | / | /
COc1ccc2cc(C3CC(c4ccco4)=NN3C(=O)CCC(=O)O)c(Cl)nc2c1 (stereo not given) | 4 | -1 | -1 | 5 | -1 | 0 | / | /
COc1ccc(NC(=O)c2ccc3ccccc3n2)cc1S(=O)(=O)N1CCCCC1 | 3 | 0 | 1 | 5 | 2 | 8.9* | 0 | 4
Fc1cccc(Cl)c1/C=C/c1cnc2ccccc2n1 | 3 | 2.0* | 2 | 16* | 3 | 20* | 2 | 22*
Nc1cc2c(cc1N)-c1ccccc1C2 | 6 | 0 | 3 | 8 | 3.8* | 6.7* | 0 | 4
O=C(/C=C/c1cnc2ccccc2n1)NC12CC3CC(CC(C3)C1)C2 | 4 | 0 | 1 | 7 | 3 | 11* | 2 | 10*
CC(C)(C)C(=O)CN1C(=O)NC2(CCOc3ccccc32)C1=O (stereo not given) | -4 | 0 | 1 | 5 | 3.7* | 8.0* | 0 | 4
O=C(CSCCO)N1CCc2ccccc21 | 0 | 1 | 0 | 4 | 0 | 2 | / | /
c1ccc(-c2noc(CSc3nnnn3-c3ccccc3)n2)cc1 | 2 | -1 | -1 | -1 | -1 | -1 | / | /
CC(=O)Nc1sc2c(c1-c1nc3ccccc3s1)CCN(C(C)C)CC2 | / | 1.1* | / | -1 | / | 13* | 1 | 15*
CN(C)/C=N/NC(=O)c1ccc(Cl)cc1 | -2 | -2 | / | 2 | 0 | -1 | / | /
Cc1nn2c3ccccc3nc2c2ccccc12 | 7 | 1 | 1 | 5 | 1 | 7.5* | 0 | 7.1*
COc1cc(OC)c(-c2nc3ccccc3s2)cc1OC | -2 | 0 | 0 | -1 | -1 | 3 | / | /
COc1ccc(C2=NN(S(C)(=O)=O)C(c3ccc4nccnc4c3)C2)cc1 (stereo not given) | 4 | 1 | 0 | 7 | 1 | 8.4* | 0 | 4
O=C(c1ccco1)c1coc2c1cc(O)c1ccccc12 | 3 | 1.0* | 1 | 6 | 0 | 7.9* | 0 | 6.1*
CC(=S)/C=C1\Sc2ccccc2N1C | -1 | -1 | 1 | -2 | -1 | -1 | / | /
COc1ccccc1N(Cc1ccccc1)S(=O)(=O)c1cccc(C(=O)Nc2ccc(C(C)=O)cc2)c1 | 6 | 0 | 1 | 8 | 1 | 12* | 0 | 3
COCCN(C(=O)COC(=O)CCSc1ccc(F)cc1)c1c(N)n(Cc2ccccc2)c(=O)[nH]c1=O | 0 | 0 | -1 | 3 | 1 | 0 | / | /
SMILES | SMARCA2 activ | ssDAF-12 act | DAX1 inh-1 | hgDAF12 agonist | DAX1 inh-2 | hcDAF-12 act | LXRb hcDAF ctr | hcDAF12 ag
C#CCNC(=O)C[C@H]1C[C@@]2(C(=O)OC)C(=C[C@H](C(C)C)O[C@@H]2C2CC2)N(Cc2ccc(Cl)cc2Cl)C1=O | -2 | -1 | / | 3 | -1 | 1 | / | /
O=[N+]([O-])c1ccc(C=NNc2ccccc2)cc1 | -3 | -1 | 0 | -1 | 0 | 0 | / | /
Cn1c(NC(=O)/C=C/c2ccccc2)cc(=O)n(C)c1=O | 2 | 1.3* | 4.8* | 2 | 1 | 11* | 1 | 6.3*
CN(c1ccccc1)S(=O)(=O)c1ccc(C(=O)Nc2ncccc2O)cc1 | -3 | -1 | 0 | 10 | 1 | 1 | / | /
Cc1cccc(NC(=O)c2cc(C)nc3ccccc23)c1 | 2 | -1 | 1 | 1 | 0 | -2 | / | /
CCOC(=O)C(C)n1nc(/C=C/c2ccc(OC)cc2)ccc1=O (stereo not given) | -4 | -1 | 0 | -1 | 0 | 0 | / | /
O=S(=O)(NCCC1=CCCCC1)c1ccccc1Cl | -1 | -1 | 0 | 3 | 1 | -1 | / | /
NNc1nc2ccc(F)cc2s1 | 2 | 1 | 2 | 9 | 2 | 10.0* | 0 | 5
CC1CCc2c(nc3sc4c(c3c2N)CCCC4)C1 (stereo not given) | 3 | 0 | 1 | 21* | 2 | 7.1* | 1 | 2
CC(=O)Oc1ccc(C(=O)[C@H]2[C@H]3C(=O)N(c4ccccc4)C(=O)[C@H]3[C@@H]3C=CC=NN32)cc1 | -1 | 0 | 3 | 2 | 0 | 8.1* | 0 | 5
CN(C(=O)COc1cc(=O)n(C)c2ccccc12)c1ccc(Br)cc1 | -1 | 0 | 1 | 1 | 0 | 6.8* | 0 | 3
C(=N\NC1=Nc2cccc3cccc1c23)/c1ccccn1 | -1 | 0 | 5.3* | 10 | 3 | 8.6* | 1 | 10*

Compound activity (PubChem BioAssay)
